Test results reported in the supplement of paper PMC8975748.
Structures can show the parent of a compound that is named as a salt.

What follows are compounds tested on Saccharomyces cerevisiae BY4741 SeMeCo community (assay: z-score of prototroph abundance vs DMSO median; higher = larger share of this subpopulation than in DMSO controls). Settings: 10 µM; 24 h; SM minimal medium; subpopulation (auxotrophy): Prototroph.
Protocol: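 Fluorescent four-plasmid SeMeCo (self-establishing metabolically cooperating S. cerevisiae BY4741 community; plasmids pH-mRuby2, pL-mWasabi, pU-eCFP, pM-TagRFP657) was grown 24 h in minimal SM medium with each Selleck FDA-approved drug at 10 µM in 384-well plates. Cells were fixed and imaged by high-content confocal microscopy. For each auxotrophic subpopulation (and the prototroph), a z-score gives the deviation from the DMSO vehicle-control population median.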
In the case of `CNC1CCCN(c2c(F)cc3c(=O)c(C(=O)O)cn(C4CC4)c3c2OC)C1` (stereo not given) [Balofloxacin], the “z-score of prototroph abundance” value is reported as -0.14.
For `O=C(O)c1cc(/N=N/c2ccc(O)c(C(=O)O)c2)ccc1O` [Olsalazine Sodium], the “z-score of prototroph abundance” value was 1.33.
For `CO[C@H]1O[C@@H]2O[C@@]3(C)CC[C@H]4[C@H](C)CC[C@@H]([C@H]1C)[C@@]24OO3` [Artemether], the “z-score of prototroph abundance” value was 1.17.
In the case of `C[C@]1(COc2ccc(N3CCC(Oc4ccc(OC(F)(F)F)cc4)CC3)cc2)Cn2cc([N+](=O)[O-])nc2O1` [Delamanid], the “z-score of prototroph abundance” value is reported as -0.2.
In the case of `Oc1ccc([C@H]2COc3cc(O)ccc3C2)cc1` [Equol], the “z-score of prototroph abundance” value is reported as 0.13.
For `C/C=C1\[C@H]2C=C(C)C[C@]1(N)c1ccc(=O)[nH]c1C2` [(-)-Huperzine A (HupA)], the “z-score of prototroph abundance” value was 0.12.
With `COc1ccc(C(Cl)=C(c2ccc(OC)cc2)c2ccc(OC)cc2)cc1` [Chlorotrianisene] the “z-score of prototroph abundance” value was -0.67.
With `Nc1nc2c(ncn2COC(CO)CO)c(=O)[nH]1` [Ganciclovir] the “z-score of prototroph abundance” value was -0.25.
`CO/N=C(\C(=O)N[C@@H]1C(=O)N2C(C(=O)O)=C(COC(N)=O)CS[C@H]12)c1ccco1` [Cefuroxime sodium] was tested, and the “z-score of prototroph abundance” value was 0.23.
With `C[C@@H](c1nc(-c2ccc(C#N)cc2)cs1)[C@](O)(Cn1cncn1)c1cc(F)ccc1F` [Isavuconazole] the “z-score of prototroph abundance” value was -10.4.
In the case of `Cc1ccsc1/C=C/C1=NCCCN1C` [Morantel tartrate], the “z-score of prototroph abundance” value is reported as 0.27.
In the case of `CC(=O)C1C(=O)C=C(C)OC1=O` (stereo not given) [Sodium dehydroacetate], the “z-score of prototroph abundance” value is reported as -1.07.
With `CN[C@@H]1[C@@H](O)[C@@H](O[C@@H]2[C@@H](O)[C@H](O[C@H]3O[C@H](CN)[C@@H](O)[C@H](O)[C@H]3O)[C@@H](N)C[C@H]2NC(=O)[C@@H](O)CN)OC[C@]1(C)O` [Isepamicin Sulphate] the “z-score of prototroph abundance” value was -0.32.
`CC(C)COc1ccc(CNC(=O)N(Cc2ccc(F)cc2)C2CCN(C)CC2)cc1` [Pimavanserin] was tested, and the “z-score of prototroph abundance” value was -0.05.
With `COCCCOc1ccnc(C[S+]([O-])c2nc3ccccc3[nH]2)c1C` (stereo not given) [Rabeprazole] the “z-score of prototroph abundance” value was -0.81.
`C[C@H](NCc1ccc(OCc2cccc(F)c2)cc1)C(N)=O` [Safinamide] was tested, and the “z-score of prototroph abundance” value was -0.89.
In the case of `CC(Cc1ccc(O)c(O)c1)C(C)Cc1ccc(O)c(O)c1` (stereo not given) [Nordihydroguaiaretic acid (NDGA)], the “z-score of prototroph abundance” value is reported as 0.67.
For `COc1c(N2CCNC(C)C2)c(F)cc2c(=O)c(C(=O)O)cn(C3CC3)c12` (stereo not given) [Gatifloxacin], the “z-score of prototroph abundance” value was -0.15.
In the case of `COc1cc(NC(C)CCCN)c2ncccc2c1` (stereo not given) [Primaquine Diphosphate], the “z-score of prototroph abundance” value is reported as 0.58.
`C[C@@H]1CN(c2c(F)c(N)c3c(=O)c(C(=O)O)cn(C4CC4)c3c2F)C[C@H](C)N1` [Sparfloxacin] was tested, and the “z-score of prototroph abundance” value was 0.52.
For `CC(C)n1c(/C=C/C(O)CC(O)CC(=O)O)c(-c2ccc(F)cc2)c2ccccc21` (stereo not given) [Fluvastatin Sodium], the “z-score of prototroph abundance” value was -11.
With `Cc1onc(-c2c(F)cccc2Cl)c1C(=O)N[C@@H]1C(=O)N2[C@@H]1SC(C)(C)[C@@H]2C(=O)O` [Flucloxacillin sodium] the “z-score of prototroph abundance” value was -0.59.
For `O=C(O)CCNC(=O)c1ccccc1` [Betamipron], the “z-score of prototroph abundance” value was -0.09.
In the case of `CCCN[C@H]1CCc2nc(N)sc2C1` [Pramipexole 2HCl Monohydrate], the “z-score of prototroph abundance” value is reported as 0.72.
With `C#C[C@]1(O)CC[C@H]2[C@@H]3CCc4cc(OC)ccc4[C@H]3CC[C@@]21C` [Mestranol] the “z-score of prototroph abundance” value was 0.82.
With `CCCN(CCC)CCc1cccc2c1CC(=O)N2` [Ropinirole HCl] the “z-score of prototroph abundance” value was -0.81.
In the case of `C[C@@H](c1ncncc1F)[C@](O)(Cn1cncn1)c1ccc(F)cc1F` [Voriconazole], the “z-score of prototroph abundance” value is reported as -11.6.
`CC1(C)S[C@@H]2[C@H](NC(=O)Cc3ccccc3)C(=O)N2[C@H]1C(=O)O` [Penicillin G Sodium] was tested, and the “z-score of prototroph abundance” value was 0.77.
For `O=C(c1ccccc1)c1ccc2n1CCC2C(=O)O` (stereo not given) [Ketorolac], the “z-score of prototroph abundance” value was 0.73.
`COc1ccc(CN2CCN(C(c3ccc(F)cc3)c3ccc(F)cc3)CC2)c(OC)c1OC` [Lomerizine 2HCl] was tested, and the “z-score of prototroph abundance” value was -0.1.
With `CCCCCOc1ccc(-c2ccc(-c3ccc(C(=O)N[C@H]4C[C@@H](O)[C@@H](O)NC(=O)[C@@H]5[C@@H](O)[C@@H](C)CN5C(=O)[C@H]([C@@H](C)O)NC(=O)[C@H]([C@H](O)[C@@H](O)c5ccc(O)cc5)NC(=O)[C@@H]5C[C@@H](O)CN5C(=O)[C@H]([C@@H](C)O)NC4=O)cc3)cc2)cc1` the “z-score of prototroph abundance” value was -14.8.
In the case of `C[C@]12CC[C@@H]3c4ccc(O)cc4CC[C@H]3[C@@H]1CCC2=O` [Estrone], the “z-score of prototroph abundance” value is reported as 0.49.
In the case of `CC(NCCC(c1ccccc1)c1ccccc1)c1ccccc1` (stereo not given) [Fendiline hydrochloride], the “z-score of prototroph abundance” value is reported as 1.56.
`C=CCc1ccc(O)c(-c2ccc(O)c(CC=C)c2)c1` [Honokiol] was tested, and the “z-score of prototroph abundance” value was 1.92.
In the case of `NC[C@H]1O[C@H](O[C@H]2[C@H](O[C@@H]3O[C@H](CO)[C@@H](O)[C@H]3O)[C@@H](O)[C@H](N)C[C@@H]2N)[C@H](N)[C@@H](O)[C@@H]1O` [Ribostamycin Sulfate], the “z-score of prototroph abundance” value is reported as 0.31.
For `C[C@@H](O)[C@H]1C(=O)N2C(C(=O)O)=C(SCCNC=N)C[C@H]12` [Imipenem], the “z-score of prototroph abundance” value was -0.79.
In the case of `Cc1cccc(C)c1OCC(C)N` (stereo not given) [Mexiletine HCl], the “z-score of prototroph abundance” value is reported as 0.5.
`CC[N+](C)(C)c1cccc(O)c1` [Edrophonium chloride] was tested, and the “z-score of prototroph abundance” value was -0.67.
For `CCCN[C@H]1CCc2nc(N)sc2C1` [Pramipexole], the “z-score of prototroph abundance” value was -0.22.
`CC1(C)S[C@@H]2[C@H](NC(=O)[C@H](N)c3ccc(O)cc3)C(=O)N2[C@H]1C(=O)O` [Amoxicillin trihydrate] was tested, and the “z-score of prototroph abundance” value was -0.1.
